Assay outcomes (PubChem BioAssay)
12-hLO inh: inhibitors of human 12-lipoxygenase (ALOX12); P18054; purified 12-hLO, xylenol orange hydroperoxide absorbance; Potency, µM (highest dose often 57.1 µM), most hits filed as inhibitors; hit rate 0.12% among 150,000; further: nearly all actives have a fitted effect of over 55% in size
Target sequence (P18054 whole entry, looked up): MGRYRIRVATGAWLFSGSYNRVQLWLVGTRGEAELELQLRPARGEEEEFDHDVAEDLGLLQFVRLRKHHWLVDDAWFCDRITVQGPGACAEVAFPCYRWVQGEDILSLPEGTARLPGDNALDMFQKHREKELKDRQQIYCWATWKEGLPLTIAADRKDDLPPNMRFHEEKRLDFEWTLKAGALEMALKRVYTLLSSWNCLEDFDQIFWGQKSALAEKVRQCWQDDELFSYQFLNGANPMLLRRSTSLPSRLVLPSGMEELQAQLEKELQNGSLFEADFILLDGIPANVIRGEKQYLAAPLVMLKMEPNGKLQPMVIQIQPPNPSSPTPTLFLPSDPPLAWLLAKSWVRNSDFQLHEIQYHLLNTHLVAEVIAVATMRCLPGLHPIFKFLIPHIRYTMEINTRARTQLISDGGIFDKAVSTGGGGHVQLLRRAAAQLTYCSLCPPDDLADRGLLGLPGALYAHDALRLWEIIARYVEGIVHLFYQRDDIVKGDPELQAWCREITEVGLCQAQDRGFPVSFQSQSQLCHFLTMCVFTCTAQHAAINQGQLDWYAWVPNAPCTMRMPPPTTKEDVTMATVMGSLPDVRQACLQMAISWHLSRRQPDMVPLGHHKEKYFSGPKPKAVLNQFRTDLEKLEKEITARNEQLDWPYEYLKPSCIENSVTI
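150 nM 12hLO, 25 mM Hepes pH 7.0 + 0.01% Triton X-100; cpd preinc 15 min RT; 40 uM arachidonic acid, 30 min RT; Fe-XO 30 min; A573/A405 ratio as read-out.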
PNC inhibitor: inhibitors of perinucleolar compartment assembly; PC3M PTB-GFP, PNC prevalence imaging, 16 h; active compounds read low; hit rate 3.1% among 140,000; activity change (PNC), negative = inhibition, % at 10 µM;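 active means readout at or below -70, meaning at least 70% loss of cells showing the perinucleolar compartment, a nuclear body marking cancer cells; inconclusive means readout between -30 and a set limit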
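PC3M cells stably expressing PTB-GFP, 750–1000 cells/well, treated 16 h at 37 °C with compound (23 nl of library stock), in duplicate. After paraformaldehyde fixation and Hoechst stain, imaged at 20x; PNC prevalence scored by image analysis.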
IMPase Li cell: cell-permeable IMPase inhibitors with lithium potentiation; CHO-M1 cells, IP1 TR-FRET (IP-One), carbachol + lithium; Potency, µM (highest dose often 59.4 µM), most hits filed as inhibitors; hit rate 0.35% among 210,000; AID 1457;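 further: IP1 builds up when IMPase is blocked and the TR-FRET signal falls; nearly all actives have a fitted effect of over 50% in size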
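Test compounds were applied to CHO-M1 cells previously cultured for 16–30 h at 2000 per well. A small lithium amount accompanied them; after 30 min at 37C, IP1 was quantified by TR-FRET.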
IMPase inh: membrane-permeable compound that blocks inositol monophosphatase; P97697; CHO-M1 cells, IP1 accumulation, HTRF TR-FRET ratio; inhibition (IP1 accumulation), % at 46.1 µM; 120,000 tested, under 10 active; active means well fitted curve in the direction sought with a large enough effect in the signal ratio, not every such curve was filed as active; inconclusive means small, poorly fitted or top-dose-only effect, or a change in a side signal; inactive means no such curve, though single readings can be large or run the other way; the % refers to the signal ratio;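 further: cells stimulated with carbachol in lithium chloride buffer; higher means more IMPase inhibition seen as more IP1 and lower FRET ratio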
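The IP-One HTRF competitive assay in carbachol-stimulated CHO-M1 cells quantifies cellular IP1. Compounds spanned up to 46 uM final, and activity is expressed as AC50 from concentration-response fits of the ratio and donor data.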
15-hLO-2 inh: blocks human 15-lipoxygenase 2 activity; AID 881; purified 15hLO-2, xylenol orange hydroperoxide absorbance; Potency, µM (titrated, usually from 57.1 µM), usual class: inhibitors; O15296; hit rate 0.56% among 110,000; further: nearly all actives have a fitted effect of over 60% in size
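Purified human 15hLO-2 (50 nM final) preincubated with compounds 15 min at room temperature in 25 mM Hepes pH 7.5, 0.01% Triton X-100, then 45 uM arachidonic acid added for 90 min; hydroperoxide detected via ferrous/xylenol orange, 573/405 nm absorbance ratio.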
A number is an active result; n = inactive; u = inconclusive; x = no result shown; [ ] = another dose, or the depositor's remark. Only a selection was taken, and hits are over-represented in it overall. Unless noted, the call rests on the fitted dose curve; in most records, active means well fitted curve in the direction sought with a large enough effect; inconclusive means small, poorly fitted or top-dose-only effect, or another doubt; inactive means no such curve, though single readings can be large; an effect the other way counts as inactive or inconclusive.

SMILES | 12-hLO inh | PNC inhibitor | IMPase Li cell | IMPase inh | 15-hLO-2 inh
COc1ccccc1-c1nc(NC2CC2)c2ccccc2n1 | x | x | n | x | n
CC(OC(=O)C1=Cc2ccccc2OC1)C(=O)NC1CCCC1 (stereo not given) | n | -90 | n | n[1.84 µM] | n[11.4 µM]
Cc1cc(NC(=S)N(CCCN2CCOCC2)Cc2ccco2)ccc1Cl | n | -118 | n | x | x
N#Cc1cccc(-c2nc3cnc(N4CCOCC4)nc3n(C3CC3)c2=O)c1 | x | x | n | x | n
COc1ccc(NC(=O)CN2CCCCC2)c([N+](=O)[O-])c1 | n | -90.4 | n | n | n
Cc1nc(NCCCO)c(C#N)c2c1COC(C)(C)C2 | n | -122 | x | n | n
CCOc1ccc(NC(=O)COc2ccc(C(=O)NCCc3ccccc3)cc2)cc1 | n | -105 | x | n | x
O=C(CSc1ncnc2c1oc1ccccc12)NC1CCCCC1 | n | n | 11µM | n | n
COC(=O)C1C(=O)C2=C(CC1C)NC(C)=C(C(=O)OC(C)C)C2c1ccc(C)o1 (stereo not given) | n | u | n | n | n
NS(=O)(=O)c1ccc(NC(=O)CN2CCCC2)cc1 | x | x | n | x | x
O=C(CCn1c(=O)[nH]c2ccsc2c1=O)NCCc1ccc(Cl)cc1 | n | n | n | n | n
Cc1ccc(S(=O)(=O)CC(=O)N(C)C)cc1 | n | -100 | n | n | x
O=C(NCc1cccnc1)c1cccc(C(F)(F)F)c1 | n | -94 | n | n[1.84 µM] | n[11.4 µM]
CCN1CCN(C(=O)c2sc3nc(C)nc(N4CCC(C)CC4)c3c2C)CC1 | n | -88 | n | n | n
N/N=C1/CC(=O)NC(=O)N1 | n[11.4 µM] | x | n | x | n[11.4 µM]
O=C1OC(=O)c2ccccc21 | n | x | n | x | n
COc1ccc(-c2coc3cc4oc(=O)cc(-c5ccccc5)c4cc23)cc1F | n | -110.8 | n | n | x
CC1Cc2cc(-c3csc(NC(=O)Cc4cccs4)n3)ccc2N1S(C)(=O)=O (stereo not given) | n | -125 | n | n | n
COc1ccc(C(CC(=O)O)NC(=O)c2cccs2)cc1 (stereo not given) | n | -84.6 | n | n | n
Cn1c(SCC(=O)Nc2ccc3cn[nH]c3c2)nnc1-c1cnccn1 | n | -100 | n | n | n
COC(C)=O | n | x | n | x | n
O=c1[nH]c(CN2CCOCC2)nc2ccccc12 | x | x | n | x | x
COc1cccc(Nc2ncc3nc(C)c(=O)n(CCC#N)c3n2)c1 | n | x | n | x | n
O=C(OOC(=O)c1ccccc1)c1ccccc1 | n[0.00818 µM] | x | n | x | n[0.0915 µM]
Cc1ccc(N(CC(=O)N/N=C/c2cc(C)n(-c3ccccc3)c2C)S(C)(=O)=O)c(C)c1 | n | n | n | n | n
SMILES | 12-hLO inh | PNC inhibitor | IMPase Li cell | IMPase inh | 15-hLO-2 inh
CCC(=O)N1CCN(c2ccc(NC(=O)c3ccc(Br)o3)cc2)CC1 | n | -94 | n | x | x
CCOc1cc2[nH]c(=O)n(CCCCC(=O)N3CCCCCC3)c(=O)c2cc1OCC | n | -100 | n | n | x
NC(=O)COc1ccc(-c2noc(COc3ccc(Cl)cc3)n2)cc1 | x | x | x | n | x
CCOC(=O)Nc1cccc(C(=O)O)c1 | n | -104.1 | n | n | x
CN(C)C(=O)CN(c1ccc2c(c1)OCO2)S(C)(=O)=O | n | -106.5 | n | n | n
CCOc1ccc(NC(=NCc2ccc3c(c2)OCO3)SC2CC(=O)N(c3ccccc3)C2=O)cc1 (stereo not given) | n | -100 | n | n | x
Clc1ccccc1-c1nccc(NCc2ccccc2)n1 | x | x | n | x | n
CCc1c(C(=O)Nc2ccc(OC)cc2)[nH]c(C)c1C(C)=O | n | n | n | n | n
Cn1c2ccccc2c2cc(C(=O)NNS(=O)(=O)c3ccc(F)cc3)sc21 | n | -88 | n | n[1.84 µM] | n[11.4 µM]
O=C1S/C(=C\c2ccc(N3CCOCC3)o2)C(=O)N1Cc1c(F)cccc1Cl | n | n | n | n | 6.3µM
CC(=O)Nc1ccc(NC(=O)c2ccc(NS(=O)(=O)c3cc(C(C)(C)C)cc(C)c3C)cc2)cc1 | n | -89 | n | x | x
CCCC(C)C(=O)Nc1ccncc1 (stereo not given) | n | -100 | n | n | x
O=C(/C=C\c1ccco1)Nc1cc([N+](=O)[O-])ccc1F | n | -134.0 | n | x | x
C1=C(CCNc2ncnc3c2[nH]c2ccccc23)CCCC1 | n | u | n | n | x
Cc1csc(SCc2ccc(C(=O)O)cc2)n1 | n | -111 | n | n | n
O=C(NCCC1=CCCCC1)c1ccc2c(c1)N(Cc1ccccc1)C(=O)CS2 | n | -83.9 | n | n | n
CC(C)Sc1nc2sc3c(c2c(=O)n1-c1ccccc1)CCCC3 | x | x | x | n | x
CCC(C)NS(=O)(=O)c1ccc(OCC(=O)Nc2ccc(F)cc2F)cc1 (stereo not given) | n | n | n | n | x
COc1ccc2nc(NC(=O)C3CCCN(S(=O)(=O)c4cccc5nonc45)C3)sc2c1 (stereo not given) | n | -100 | n | n | x
CCC/C=C(\CCC)C(NS(=O)(=O)c1ccc(Cl)cc1)c1ccccc1 (stereo not given) | n | x | n | x | n
CNC(=S)N1N=C(c2ccc(Br)cc2)CC1c1ccc(OC)cc1 (stereo not given) | u | -121 | n | x | x
Cn1cccc1C(=O)N1CCC2(CC1)CCN(c1ccccn1)CC2 | n | x | n | x | n
Cc1ccccc1OCCCC(=O)Nc1ccccc1C(F)(F)F | n | n | n | n | n
Cc1csc(NC(=O)c2cc([N+](=O)[O-])cc([N+](=O)[O-])c2)n1 | n | -113.8 | n | x | x
COc1ccccc1CN1CCC2(CC1)CCN(S(=O)(=O)c1ccccc1)CC2 | n | x | n | x | n
SMILES | 12-hLO inh | PNC inhibitor | IMPase Li cell | IMPase inh | 15-hLO-2 inh
CCS(=O)(=O)N1CCN(c2ccc(Cl)cc2[N+](=O)[O-])CC1 | n | -83.3 | n | n | x
CC(=O)c1ccc(NC(=S)NC(=O)c2c(Cl)c(C)nn2C)cc1 | n | -109 | n | x | x
COC(=O)N[C@@H](c1cccc(C)c1)C(C(C)=O)C(=O)OC (stereo not given in full) | x | x | n | x | x
CNc1ncncc1-c1ccccc1C(F)(F)F | x | x | n | x | u
COc1ccc(NC(=O)N2CC3(CCN(C(=O)c4cccc(F)c4)CC3)C2)cc1 | n | x | n | x | n
O=C(Nc1nnc(-c2ccc(F)cc2)s1)C1CCN(S(=O)(=O)c2ccc(Cl)cc2)CC1 | n | n | 7.9µM | x | x
CCOC(=O)N1CCN(S(=O)(=O)c2ccc(C(=O)Nc3nnc(CC)o3)cc2)CC1 | n | -82.5 | n | x | x
CC(C)c1ccc(/C(C(=O)O)=C(\O)C(=O)O)cc1 | n[11.4 µM] | x | n | x | n[11.4 µM]
C=C(C)CN1C(=O)C(O)(CC(=O)c2ccc3c(c2)OCCO3)c2ccccc21 (stereo not given) | n | n | n | n | n
Nc1cccc(-c2nc3ccccc3[nH]2)c1 | n | n | n | n | x
COc1cc(C2c3c(oc4ccc(F)cc4c3=O)C(=O)N2Cc2ccc3c(c2)OCO3)ccc1O (stereo not given) | x | x | x | n | x
O=C(NCCSCc1ccco1)Nc1cccc(Cl)c1 | n | -83.7 | n | n | n
COc1cc(Cl)c(C)cc1NC(=O)CSc1ccccc1 | n | -125 | n | x | x
N#Cc1c(/N=C/c2cccs2)sc2c1CCCCC2 | n | u | n | n | n
